Assay results taken from PubChem BioAssay (NCATS).
Where “and” joins values, the source holds several entries; their conditions need not be identical. Equal values may be shown once. Results filed as inconclusive are left out. Calls of active or inactive are those of the source. Calls follow the shape of the dose curve; as a rule, active = well fitted curve in the direction sought with a large enough effect; inconclusive = small, poorly fitted or top-dose-only effect, or another doubt; inactive = no such curve, though single readings can be large; an effect the other way counts as inactive or inconclusive.

How the values were obtained:
[1] = qHTS of pediatric cancer cell lines to identify multiple opportunities for drug repurposing: Confirmatory screen for NB1643 cells (AID 1347109); also: nearly all actives have a fitted effect of over 45% in size; also: potency is read from the fitted curve at half-maximal effect
Procedure, shortened: (§1)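 Cells (500-1,000/well) rested 5 h, then received compounds for 48 h; metabolically active cells were measured by CellTiter-Glo luminescence. Final concentrations spanned up to 46 µM (MIPE, 11-point) or 0.59 nM-46 µM (NPC, 8-point) in primary screens, 11-point in follow-ups.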

[2] = qHTS of pediatric cancer cell lines to identify multiple opportunities for drug repurposing: Confirmatory screen for SK-N-MC cells (AID 1347111);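 also: potency is read from the fitted curve at half-maximal effect; cells exposed to compound for 48 h before the readout; nearly all actives have a fitted effect of over 70% in size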
Procedure, shortened: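 Seed 500-1,000 cells/well; rest 5 h at 37 degrees C. Pin-transfer compounds, 11-point titration. Incubate 48 h. Add CellTiter-Glo, 15 min RT, read luminescence.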

[3] = qHTS of pediatric cancer cell lines to identify multiple opportunities for drug repurposing: Confirmatory screen for BT-12 cells (AID 1347112); also: potency is read from the fitted curve at half-maximal effect;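 also: viability read after 48 h of compound exposure; nearly all actives have a fitted effect of over 55% in size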
Procedure, shortened: as §1

[4] = qHTS of pediatric cancer cell lines to identify multiple opportunities for drug repurposing: Confirmatory screen for LAN-5 cells (AID 1347113); also: nearly all actives have a fitted effect of over 65% in size; also: potency is read from the fitted curve at half-maximal effect
Procedure, shortened: as §1

[5] = qHTS of pediatric cancer cell lines to identify multiple opportunities for drug repurposing: Confirmatory screen for NB-EBc1 cells (AID 1347115);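 also: cells exposed to compound for 48 h before the viability read; nearly all actives have a fitted effect of over 45% in size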; also: potency is read from the fitted curve at half-maximal effect
Procedure, shortened: as §1

[6] = qHTS of pediatric cancer cell lines to identify multiple opportunities for drug repurposing: Confirmatory screen for SJ-GBM2 cells (AID 1347116); also: nearly all actives have a fitted effect of over 60% in size
Procedure, shortened: (§2)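 Viability measured as metabolically active cells via CellTiter-Glo luminescence following 48 hours of compound exposure, 11-point dilutions in confirmatory testing. 500-1,000 cells/well plated 5 hours before dosing; controls were DMSO and 2.3 µM bortezomib.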

[7] = qHTS of pediatric cancer cell lines to identify multiple opportunities for drug repurposing: Confirmatory screen for TC32 cells (AID 1347118);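 also: potency is read from the fitted curve at half-maximal effect; cells exposed to compound for 48 h before the read; nearly all actives have a fitted effect of over 65% in size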
Procedure, shortened: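 TC32 cells, 500-1,000/well in growth medium, compound-treated 48 h at 37 °C; viability from CellTiter-Glo luminescence. Primary screen: MIPE 11-point (0.78 nM–46 µM final), NPC 8-point (0.59 nM–46 µM final); confirmatory at 11-point dilutions.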

[8] = qHTS of pediatric cancer cell lines to identify multiple opportunities for drug repurposing: Confirmatory screen for MG 63 (6-TG R) cells (AID 1347119); also: nearly all actives have a fitted effect of over 55% in size; also: potency is read from the fitted curve at half-maximal effect
Procedure, shortened: as §1

[9] = qHTS of pediatric cancer cell lines to identify multiple opportunities for drug repurposing: Confirmatory screen for control Hh wild type fibroblast cells (AID 1347121); also: nearly all actives have a fitted effect of over 70% in size
Procedure, shortened: as §1

[10] = qHTS of pediatric cancer cell lines to identify multiple opportunities for drug repurposing: Confirmatory screen for U-2 OS cells (AID 1347122); also: nearly all actives have a fitted effect of over 65% in size; also: potency is read from the fitted curve at half-maximal effect
Procedure, shortened: as §1

[11] = qHTS of pediatric cancer cell lines to identify multiple opportunities for drug repurposing: Confirmatory screen for Rh18 cells (AID 1347125); also: nearly all actives have a fitted effect of over 55% in size
Procedure, shortened: as §1

[12] = qHTS of pediatric cancer cell lines to identify multiple opportunities for drug repurposing: Confirmatory screen for Rh30 cells (AID 1347126); also: nearly all actives have a fitted effect of over 55% in size; also: potency is read from the fitted curve at half-maximal effect
Procedure, shortened: as §1

[13] = qHTS of pediatric cancer cell lines to identify multiple opportunities for drug repurposing: Confirmatory screen for OHS-50 cells (AID 1347128)
Procedure, shortened: as §1

[14] = qHTS of pediatric cancer cell lines to identify multiple opportunities for drug repurposing: Confirmatory screen for SK-N-SH cells (AID 1347129);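 also: cells exposed to compound for 48 h before viability read; nearly all actives have a fitted effect of over 60% in size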; also: potency is read from the fitted curve at half-maximal effect
Procedure, shortened: as §1

[15] = qHTS of pediatric cancer cell lines to identify multiple opportunities for drug repurposing: Confirmatory screen for A673 cells (AID 1347110);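 also: cells exposed to compound for 48 h before the viability read; nearly all actives have a fitted effect of over 65% in size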; also: potency is read from the fitted curve at half-maximal effect
Procedure, shortened: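 Cells plated at 500-1,000/well were treated five hours later with multi-point dilutions up to 46 µM final. After two days, CellTiter-Glo was added and luminescence read.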

[16] = qHTS of pediatric cancer cell lines to identify multiple opportunities for drug repurposing: Confirmatory screen for BT-37 cells (AID 1347117); also: nearly all actives have a fitted effect of over 55% in size; also: potency is read from the fitted curve at half-maximal effect
Procedure, shortened: as §1

[17] = qHTS of pediatric cancer cell lines to identify multiple opportunities for drug repurposing: Confirmatory screen for Rh41 cells (AID 1347123);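 also: potency is read from the fitted curve at half-maximal effect; 48 h compound exposure; nearly all actives have a fitted effect of over 60% in size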
Procedure, shortened: as §1

[18] = qHTS of pediatric cancer cell lines to identify multiple opportunities for drug repurposing: Primary screen for Rh41 cells (AID 1347108);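 also: series mostly up to about 46 µM; luminescence drop marks cytotoxic hits; nearly all actives have a fitted effect of over 70% in size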
Procedure, shortened: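 Cells plated at 500-1,000/well in growth medium, compounds added after 5 h. MIPE tested at 11 points (from 0.78 nM), NPC at 8 points (from 0.59 nM). CellTiter-Glo luminescence after 48 h; concentration-response curves from primary screen.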

[19] = biological target: N-terminal Xaa-Pro-Lys N-methyltransferase 1 (Homo sapiens) (UniProt Q9BV86); assay: qHTS Assay for Inhibitors of N-terminal methyltransferase 1 (NTMT1): LOPAC validation of the NTMT1 SAHH-coupled ThioGlo3 Assay (AID 1347143);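 also: SAH from peptide methylation measured as thiol fluorescence via SAHH coupling and ThioGlo3; nearly all actives have a fitted effect of over 70% in size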; also: potency is read from the fitted curve at half-maximal effect
N-terminal Xaa-Pro-Lys N-methyltransferase 1 (Homo sapiens), sequence (Q9BV86 whole entry, looked up): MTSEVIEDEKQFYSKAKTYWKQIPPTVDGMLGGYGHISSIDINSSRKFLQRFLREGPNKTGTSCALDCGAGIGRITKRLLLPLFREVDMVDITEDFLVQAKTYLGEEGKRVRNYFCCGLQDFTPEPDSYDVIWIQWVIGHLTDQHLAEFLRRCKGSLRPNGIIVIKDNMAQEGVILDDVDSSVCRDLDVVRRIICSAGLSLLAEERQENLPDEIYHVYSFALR
Procedure, shortened: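 NTMT1 125nM + cpds (various conc.), 1 min RT; add SAM 100uM/SAHH 10uM/ThioGlo3 15uM (addition mix). SAHH-coupled thiol detection, Ex340/Em450, t0 and 30 min RT; signal normalized to background. LOPAC 1280-cpd pilot.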

[20] = qHTS of pediatric cancer cell lines to identify multiple opportunities for drug repurposing: Confirmatory screen for DAOY cells (AID 1347114); also: nearly all actives have a fitted effect of over 65% in size; also: potency is read from the fitted curve at half-maximal effect
Procedure, shortened: as §2

Measured: Potency

CN[C@@H](C)C(=O)N[C@H]1CN(C(=O)CC(C)C)CC[C@H]2CC[C@@H](C(=O)NC(c3ccccc3)c3ccccc3)N2C1=O
inactive: [1] | [3] | [4] | [5] | [6] | [8] | [9] | [10] | [11] | [12] | [13] | [14]
active: [2] 7.37 µM | [7] 8.27 µM

CC[C@]1(O)C[C@@H]2CN(CCc3c([nH]c4ccccc34)[C@@](C(=O)OC)(c3cc4c(cc3OC)N(C=O)[C@@H]3C45CCN4CC=C[C@](CC)([C@H]45)[C@@H](OC(C)=O)[C@]3(O)C(=O)OC)C2)C1 (stereo partly specified)
inactive: [1] | [15] | [3] | [4] | [5] | [16] | [8] | [9] | [10] | [11] | [13] | [14]

CO[C@H]1C[C@@H]2CC[C@@H](C)[C@@](O)(O2)C(=O)C(=O)N2CCCC[C@@H]2C(=O)O[C@H]([C@H](C)C[C@@H]2CC[C@H](OP(C)(C)=O)[C@H](OC)C2)CC(=O)[C@H](C)C=C(C)[C@@H](O)[C@@H](OC)C(=O)[C@H](C)C[C@H](C)C=CC=CC=C1C
active: [2] 11.7 µM | [7] 10.4 µM | [10] 14.7 µM | [17] 4.65 µM | [12] 18.5 µM
inactive: [1] | [9] | [11] | [14]

CC[C@@H]1C=C(C)C[C@H](C)C[C@H](OC)[C@H]2O[C@@](O)(C(=O)C(=O)N3CCCC[C@@H]3C(=O)O[C@H](C(C)=C[C@@H]3CC[C@H](Cl)[C@H](OC)C3)[C@H](C)[C@@H](O)CC1=O)[C@H](C)C[C@H]2OC
inactive: [15] | [9] | [14]
active: [5] 23.3 µM | [7] 18.5 µM | [17] 13.1 µM

CC(C)NCC(O)COc1cccc2[nH]ccc12 (stereo unspecified)
inactive: [18] | [19]

Clc1ccc(Cn2c(CN3CCCC3)nc3ccccc32)cc1
inactive: [19]

C[N+](C)(C)CCCCCC[N+](C)(C)C
inactive: [18] | [19]

CC(C)OC(=O)C(C)(C)Oc1ccc(C(=O)c2ccc(Cl)cc2)cc1
inactive: [18] | [19]

O=c1c(-c2ccc(O)cc2)coc2cc(O)ccc12
inactive: [18]
active: [19] 50.1 µM

CC[C@]1(O)C[C@@H]2CN(CCc3c([nH]c4ccccc34)[C@@](C(=O)OC)(c3cc4c(cc3OC)N(C)[C@H]3[C@@](O)(C(=O)OC)[C@H](OC(C)=O)[C@]5(CC)C=CCN6CC[C@]43[C@@H]65)C2)C1
inactive: [9]
active: [1] 1.31 µM | [15] 32.9 nM and 36.9 nM | [2] 657 nM and 737 nM | [3] 1.65 µM and 1.85 µM | [4] 2.33 µM | [20] 208 nM and 233 nM | [16] 737 nM and 1.17 µM | [7] 465 nM and 827 nM | [8] 522 nM and 1.04 µM | [10] 369 nM and 1.17 µM | [17] 82.7 nM and 104 nM | [14] 0.148 µM

CC(=O)O[C@]1(C(C)=O)CC[C@@H]2[C@@H]3C[C@H](C)C4=CC(=O)CC[C@]4(C)[C@H]3CC[C@@]21C
inactive: [4] | [20] | [5] | [8] | [9] | [10] | [13] | [14]
